Results taken from the supplement of paper PMC3334620.
Whole data set: some 33,000 sequences, median “E-score (-0.5 to 0.5)” near -0.016, cut for the highest 2% near 0.32. What follows is part of a selection rich in the highest values, with near analogues and random picks from the rest.

molecular target: T1, Stp1 (UniProt B3LFK1); assay: PBM E-score (8-mer binding enrichment) (E-score (-0.5 to 0.5)); higher = stronger / more preferred TF binding; conditions: protein concentration: 200 nM; construct: GST-full length
T1 sequence: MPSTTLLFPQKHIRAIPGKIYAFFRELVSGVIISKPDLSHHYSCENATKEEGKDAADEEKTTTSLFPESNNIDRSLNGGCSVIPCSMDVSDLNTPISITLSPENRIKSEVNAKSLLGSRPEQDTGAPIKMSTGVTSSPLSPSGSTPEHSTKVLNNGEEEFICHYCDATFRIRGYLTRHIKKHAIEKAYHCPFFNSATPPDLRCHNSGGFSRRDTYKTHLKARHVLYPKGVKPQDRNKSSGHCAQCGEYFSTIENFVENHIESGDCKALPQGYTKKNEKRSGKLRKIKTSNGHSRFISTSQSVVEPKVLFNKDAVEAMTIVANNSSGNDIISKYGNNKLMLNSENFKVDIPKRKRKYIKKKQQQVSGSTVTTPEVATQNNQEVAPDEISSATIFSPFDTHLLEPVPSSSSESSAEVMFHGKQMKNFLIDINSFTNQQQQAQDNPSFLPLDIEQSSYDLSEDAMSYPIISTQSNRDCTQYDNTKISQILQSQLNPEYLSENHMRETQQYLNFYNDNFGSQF
Experimental: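 Universal 'all 10-mer' protein binding microarrays (Agilent AMADID 015681) probed with GST-tagged S. cerevisiae TFs (full-length or DBD) made by in vitro transcription/translation (PURExpress), about 100-200 nM. Bound TF was detected with fluorescent anti-GST. Each ungapped 8-mer (which stands for itself and its reverse complement) is scored by the PBM enrichment score (E-score), a modified Wilcoxon-Mann-Whitney statistic from -0.5 to +0.5, computed with the Universal PBM Analysis Suite. Scale: above 0.35 generally sequence-specific binding.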

| Sequence | PBM E-score |
| --- | --- |
| AGGCGGCC | 0.147 |
| CGCATTAA | 0.144 |
| ACGCACGC | 0.265 |
| CTTATAGC | -0.0511 |
| AAGACGGA | -0.0847 |
| CCACGGGG | -0.124 |
| ACTTATCC | -0.0589 |
| GCCGTAGA | 0.427 |
| AAACGCCA | 0.345 |
| TGGCTTAA | 0.193 |
| AGCGTGCG | 0.237 |
| TCGTGGCA | 0.102 |
| AACTGCGG | 0.173 |
| ATGATGCC | 0.337 |
| GCGTATGA | 0.09 |
| TACTCTAA | 0.034 |
| CCGGCGAG | 0.0395 |
| ACTGCGCT | -0.19 |
| AAAGTGCC | 0.201 |
| AAGCGGAG | -0.0617 |
| AATATAAT | 0.0522 |
| GGCGCGGA | 0.337 |
| AGACACGA | -0.124 |
| CCGTTTAA | 0.349 |
| CGTGGCAG | 0.239 |

| Sequence | PBM E-score |
| --- | --- |
| AACCAAAG | 0.0816 |
| AGCGGCTA | 0.165 |
| AGCGGCGG | 0.337 |
| CTCGCCGC | 0.353 |
| CTAGAGAA | 0.23 |
| AGTATTCG | 0.0476 |
| TGCGCGCA | 0.133 |
| AGCGGCTG | 0.0689 |
| GCCGAACA | 0.114 |
| ACATACGG | 0.261 |
| AATCGCCC | 0.0762 |
| GAGCCGTA | 0.468 |
| CGGCGCGC | 0.475 |
| AGGCGGCA | 0.369 |
| AAGGCGAA | 0.197 |
| AGCGCCCC | 0.0659 |
| GCGGCTTA | 0.234 |
| ATGGTGCC | 0.372 |
| GCGGCCAA | 0.161 |
| GTGGCGTA | 0.0488 |
| CAGTGTCA | 0.0177 |
| CGAGAAAG | -0.0578 |
| ACTAAAGT | -0.0712 |
| GCCGCGAC | 0.282 |
| CGCGGCCG | 0.321 |

| Sequence | PBM E-score |
| --- | --- |
| GCGTTGAA | 0.138 |
| CGGCAGCC | 0.216 |
| GTCGCCGA | 0.0933 |
| CTGTGCGA | -0.0295 |
| ACGACCGT | -0.11 |
| AAGACCGA | -0.107 |
| AAGACGGC | 0.318 |
| AAATGTCT | -0.057 |
| GCCGCTCA | 0.381 |
| ATATCGCG | 0.127 |
| AGGCGACA | 0.197 |
| GGTGCGAC | -0.0804 |
| AACGGCCC | 0.235 |
| GCTCAACA | 0.00726 |
| GTGGCATA | 0.0347 |
| CAACGCAC | 0.0556 |
| CGGCATAA | 0.358 |
| AAAGCGGC | 0.366 |
| CCGAGCCC | -0.29 |
| AAAAACGC | 0.125 |
| ACACCGTA | -0.0212 |
| CTTATTGC | 0.0179 |
| CCGTGCTC | 0.261 |
| CGCGGTAG | 0.0224 |
| CTGTGATC | -0.0819 |

| Sequence | PBM E-score |
| --- | --- |
| CAGCTAAG | -0.153 |
| GCGTGCGA | -0.0235 |
| ACGGCCAC | 0.3 |
| CGTAAGGC | 0.358 |
| ACGGCGTC | 0.472 |
| CGATTCCG | -0.0394 |
| AATGTGCC | 0.323 |
| CCGTTAGC | 0.0331 |
| GCGCACGC | -0.0354 |
| GCTTTGTA | 0.135 |
| CCGGCACG | 0.27 |
| ACGGCTAC | 0.407 |
| ACCCGTGA | -0.0351 |
| GGCAAAAA | 0.388 |
| TACCCTAA | -0.0225 |
| AGTGGGGC | -0.231 |
| CCCGGCAA | 0.0207 |
| CGGCGTGC | 0.316 |
| GATAAGGC | 0.216 |
| GCCGCAGA | 0.372 |
| CGGGCCAG | -0.159 |
| AAGCGTAC | -0.161 |
| CTCGACAA | -0.0792 |
| ACCGTAAA | 0.0391 |
| AGCCGTTA | 0.159 |

| Sequence | PBM E-score |
| --- | --- |
| CTCTTACC | 0.201 |
| ATCGCCGC | 0.45 |
| CGACGCCG | 0.457 |
| CGGCGCGA | 0.477 |
| CCGTGCGA | 0.415 |
| TATAGCGA | -0.151 |
| CAAGCGGC | 0.466 |
| CCACGGAA | 0.198 |
| CTTGCTCC | -0.0209 |
| GATACGGC | 0.463 |
| ATAGTTTG | 0.121 |
| GACGCCGC | 0.453 |
| CGCGCTGA | -0.0138 |
| CATGCACA | 0.0872 |
| ACTGCCGG | 0.0822 |
| ACATAGTC | -0.0859 |
| CGTCTTAG | 0.0086 |
| CATCGCCA | 0.0899 |
| AGGGCATG | 0.0868 |
| ACGGCACG | 0.484 |
| CTGCGCTA | -0.221 |
| GCCGTACC | 0.46 |
| ATGCCACA | 0.243 |
| AACGCCTA | 0.0856 |
| CCTCCAGA | 0.0135 |

| Sequence | PBM E-score |
| --- | --- |
| ATCGGCAC | 0.297 |
| AACGAGAA | 0.00842 |
| AGTCGCCA | -0.199 |
| ACAGGGCT | -0.0531 |
| CATAGTCA | -0.195 |
| ACGTGCGC | 0.165 |
| AGCGCAGA | -0.0529 |
| CCGCGGTC | -0.0134 |
| ACCGTGGG | -0.27 |
| CCCTTCTC | -0.259 |
| GTTCAAAA | 0.185 |
| AAAGCAAC | 0.0791 |
| ACTGGCAG | 0.0412 |
| CCGATGCC | 0.264 |
| GCGCCTTA | 0.399 |
| ATTCGCCC | -0.0713 |
| CCGTATCA | 0.327 |
| ACAACGGC | 0.308 |
| CATGCGGA | 0.156 |
| ATTGATTG | 0.178 |
| CATGCCCA | -0.249 |
| CATCTCAG | -0.0765 |
| CCACGCCA | 0.0283 |
| AAGGCGCC | 0.424 |
| ACAGCCGC | 0.25 |

| Sequence | PBM E-score |
| --- | --- |
| AACGGGGC | 0.186 |
| ACTGTCCT | -0.097 |
| CGAGCGGC | 0.416 |
| TCGGCTAA | 0.145 |
| CTGGGGAC | -0.392 |
| CAAGTCGG | -0.0998 |
| AGCGCCCG | -0.00709 |
| AATTGCCC | 0.0223 |
| GGGCGAGA | -0.132 |
| AGGGCTCA | -0.101 |
| CATGCCGA | 0.188 |
| GCGGCCGA | 0.139 |
| CTCAGGTC | -0.196 |
| AGCGCGAA | 0.0676 |
| CCTAAAGC | 0.00183 |
| AGGCAACG | 0.0557 |
| AGTGCCGA | 0.322 |
| AGGCACAA | 0.288 |
| GGGCTCTA | -0.0132 |
| AAGCGGAT | -0.0611 |
| GCGTGCCA | 0.206 |
| GAGCCGCC | 0.319 |
| AGATCCTG | -0.32 |
| CAAACGCC | 0.258 |
